Structures are written as SMILES. Potency and affinity values are given separately.

The record followed here is ChEMBL document CHEMBL4513146, “CO-ADD screening of Karazin Kharkiv National University (Ukraine) compounds”.

One assay has as its system Staphylococcus aureus. To be noted: Concentration 32 ug.mL-1;; ASSAY_TEST Inhibition of Bacterial Growth; detection method Absorption (OD600); MEDIA CAMHB; plate type 384well; NBS; CORNING #3640; time 18 hr.
The next assay relates to Escherichia coli. To be noted: Concentration 32 ug.mL-1;; ASSAY_TEST Inhibition of Bacterial Growth; detection method Absorption (OD600); MEDIA CAMHB; plate type 384well; NBS; CORNING #3640; time 18 hr.

`CCc1cccc(NC(=O)Cn2nc3ccc(SC(C)C)nn3c2=O)c1`: the Inhibition (in general, the drop in the measured response relative to a control, in per cent) was 3.75% with Staphylococcus aureus and -0.03% with Escherichia coli.
On to `Cc1ccc(NC(=O)Cn2nc3ccc(-c4ccc(Cl)cc4)nn3c2=O)cc1`, for which the Inhibition is 0.77% in the assay on Staphylococcus aureus and -0.85% with Escherichia coli.
For `Cc1ccc(Sc2nccn3c(=O)n(CC(=O)Nc4cc(Cl)ccc4C)nc23)c(C)c1`, the Inhibition is -0.43% in the assay with Staphylococcus aureus and -11.77% with Escherichia coli.
As for `Cc1ccc(NC(=O)Cn2nc3ccc(-c4ccc(C)c(C)c4)nn3c2=O)cc1`, the results for the Inhibition in the assay with Staphylococcus aureus and with Escherichia coli were 12.01% and -5.02%, respectively.
On the same counts, the results for `O=c1c2sccc2n2c(=O)n(Cc3cccc(Br)c3)nc2n1Cc1cccs1` are -27.59% and -23.42%.
Regarding `CC(C)Sc1ccc2nn(CC(=O)Nc3ccc(Cl)cc3F)c(=O)n2n1`, the Inhibition is on record as 9.58% in the assay on Staphylococcus aureus and -1.02% in the assay on Escherichia coli.
On the same counts, the results for `COc1cccc(-c2noc(Cn3nc4ccc(-c5ccc(C)c(C)c5)nn4c3=O)n2)c1OC` are 6.16% and -3.11%.
On the same counts, the results for `CN(C)c1nc2ccccc2n2c(=O)n(CC(=O)Nc3ccc4c(c3)OCO4)nc12` are 1.33% and 1.96%.
With `CCOc1ccccc1NC(=O)Cn1nc2c(Oc3cccc(OC)c3)nccn2c1=O`, the Inhibition is 11.72% with Staphylococcus aureus and -4.66% in the assay with Escherichia coli.
Regarding `Cc1cccc(C)c1NC(=O)Cn1nc2ccc(SCc3ccc(Cl)cc3)nn2c1=O`, the Inhibition in the assay on Staphylococcus aureus is -3.66%; in the assay on Escherichia coli, -13.3%.
On the same counts, the results for `O=C(CSc1nnc2c(=O)n(Cc3ccc(F)cc3)ccn12)NC1CCCC1` are 13.37% and -4.53%.
Take `COc1ccc(C(=O)CSc2nnc3c(=O)n(-c4ccc(F)cc4)ccn23)cc1OC`: the Inhibition with Staphylococcus aureus was 16.25%; with Escherichia coli, -2.12%.
Regarding `Cc1cccc(NC(=O)Cn2nc3ccc(-c4ccc(Cl)cc4)nn3c2=O)c1`, the Inhibition was 7.34% with Staphylococcus aureus and -1.37% with Escherichia coli.
Regarding `Cc1cccc(Oc2nc3ccccc3n3c(=O)n(CC(=O)Nc4ccc5c(c4)OCCO5)nc23)c1C`, the Inhibition in the assay with Staphylococcus aureus is 10.6%; in the assay with Escherichia coli, -1.83%.
Turning to `COC(=O)c1ccccc1NC(=O)Cn1nc2c(SC3CCCCC3)nccn2c1=O`, the Inhibition in the assay with Staphylococcus aureus was -10.07%; in the assay on Escherichia coli, -11.96%.
For the molecule `COc1ccc(NC(=O)Cn2nc3c(Sc4ccccc4)nccn3c2=O)cc1OC`, the Inhibition is -8.9% in the assay on Staphylococcus aureus and -5.11% in the assay with Escherichia coli.
Turning to `COc1ccc(-c2cc3c4nn(CC(=O)Nc5ccccc5Cl)c(=O)n4ccn3n2)cc1`, the Inhibition is listed as -2.84% in the assay with Staphylococcus aureus and -5.57% in the assay with Escherichia coli.
With `Cc1ccc(Sc2nccn3c(=O)n(CC(=O)N4CCN(c5ccccc5)CC4)nc23)c(C)c1`, the Inhibition in the assay on Staphylococcus aureus was -10.57%; in the assay on Escherichia coli it was -12.78%.
On the same counts, the results for `COC(=O)c1cccc(NC(=O)Cn2nc3c(N4CCCCCC4)nccn3c2=O)c1` are -4.81% and -10.52%.
On to `COc1ccc(NC(=O)Cn2nc3ccc(SCc4ccc(Cl)cc4)nn3c2=O)cc1OC`, for which the Inhibition in the assay with Staphylococcus aureus is 0.34%; with Escherichia coli it was -7.61%.
For `Cc1cc(C)cc(Nc2nc(C)cc3nn(CC(=O)Nc4cc(F)cc(F)c4)c(=O)n23)c1` the same measures were 7.68% and -2.61%.
With `COc1ccc(NC(=O)Cn2nc3c(N4CC(C)CC(C)C4)nccn3c2=O)c(OC)c1` (stereo not drawn), the Inhibition in the assay with Staphylococcus aureus is 18.35%; in the assay with Escherichia coli, 1.24%.
On the same counts, the results for `Cc1ccc(Oc2nccn3c(=O)n(CC(=O)Nc4ccc(F)cc4F)nc23)cc1` are 19.59% and -0.38%.
For `COc1ccc(CNC(=O)Cn2nc3c4cc(-c5ccc(OC)cc5)nn4ccn3c2=O)cc1`, the Inhibition with Staphylococcus aureus is recorded as -1.74%; in the assay on Escherichia coli it was -1.87%.
